This note sets out measurements from PubChem BioAssay (NCATS).

A short description of assay [1]: P-glycoprotein substrates identified in KB-8-5-11 adenocarcinoma cell line, qHTS therapeutic library screen (AID 1346987). Note: nearly all actives have a fitted effect of over 65% in size. In a few lines: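 P-gp-mediated resistance screen: KB-8-5-11 cells treated 72 h with compounds in dose-response. CellTiter-Glo viability.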
In general terms: In qHTS, concentration-response curves come from the screen itself.

Assay [2] can be described thus: NS1 protein of Zika virus - qHTS assay to identify small molecule inhibitors in human HEK 293 cells (AID 1347053). Note: nearly all actives have a fitted effect of over 55% in size. In a few lines: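 HEK 293; 20 h pre-culture, 37 C/5% CO2; cpd 1 h pre-infection; ZIKV MR766, MOI = 0.5, 24 h, 37 C; TR-FRET NS1 readout (two anti-NS1 Abs); norm. to no-virus vs infected.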

Several values for one entry are separate records, joined by “and”; a condition that tells them apart may be missing. Identical values can stand only once. Records with an inconclusive call do not appear. Entries that show only a call come without a potency. Activity calls are given as the source filed them. Calls come from the whole dose curve; as a rule, active = well fitted curve in the direction sought with a large enough effect; inconclusive = small, poorly fitted or top-dose-only effect, or another doubt; inactive = no such curve, though single readings can be large; an effect the other way counts as inactive or inconclusive.
Potency is the fitted concentration of half-maximal effect.

As to `CN1[C@H]2CC[C@H]1CC(OC(=O)c1c[nH]c3ccccc13)C2` (stereo partly specified), the Potency entry in assay [1] and in assay [2] was “inactive” each time.
Take `Cc1cnc(-c2cc(N3CCN(C(=O)CCS(C)(=O)=O)CC3)ncc2Cl)c(C)c1`: the Potency result in assay [1] and in assay [2] was “inactive” each time.
Turning to `COc1ccnc(CS(=O)c2nc3ccc(OC(F)F)cc3[nH]2)c1OC` (stereo unspecified), the Potency result in assay [1] and in assay [2] was “inactive” in each case.
On to `COc1cc(C=CC(=O)O)ccc1O`, for which the Potency result in assay [1] and in assay [2] was “inactive” throughout.
Consider `Cc1cc2nc3c(=O)[nH]c(=O)nc-3n(CC(O)C(O)C(O)CO)c2cc1C` (stereo unspecified), for which the Potency result in assay [1] and in assay [2] was “inactive” each time.
Consider `CC[C@]1(O)C[C@H]2CN(CCC3=c4ccccc4=N[C]3[C@@](C(=O)OC)(c3cc4c(cc3OC)N(C)[C@H]3[C@@](O)(C(N)=O)[C@H](O)[C@]5(CC)C=CCN6CC[C@]43[C@@H]65)C2)C1`, for which the Potency was 1.48 µM (active) in assay [1] and 1.66 µM (active) in assay [2].
As to `Cc1cc(CS(=O)(=O)c2ccccc2)cc(OCc2ccc(CN3CCC[C@H]3CO)cc2)c1`, the Potency in assay [1] was 4.18 µM (active). The Potency result in assay [2] is “inactive”.
Taken in the same sequence, the figures for `C[C@@H]1C[C@H]2[C@@H]3CCC4=CC(=O)C=C[C@]4(C)[C@@]3(F)[C@@H](O)C[C@]2(C)[C@@]1(O)C(=O)CO` were “inactive” and “inactive”.
Taken in the same sequence, the figures for `Cc1ccc(C2=Nc3ccc(Cl)cc3OC2)cc1` were “inactive” and “inactive”.
`CCN(CCO)CCCOc1ccc2c(Nc3cc(CC(=O)Nc4cccc(F)c4)[nH]n3)ncnc2c1`: the Potency result in assay [1] and in assay [2] was “inactive” each time.
For `C[C@]12CC[C@@H]3c4ccc(O)cc4CC[C@H]3[C@H]1[C@@H](O)[C@@H](O)[C@H]2O`, the Potency entry in assay [1] and in assay [2] was “inactive” in each case.
As for `NCc1c[nH]c(=S)n1[C@H]1CCc2c(F)cc(F)cc2C1`, the Potency result in assay [1] and in assay [2] was “inactive” in each case.
For the compound `CC(C)(OCc1nn(Cc2ccccc2)c2ccccc12)C(=O)O`, the Potency entry in assay [1] and in assay [2] was “inactive” throughout.
For the compound `CO[C@@H]1C(N(C)C(=O)c2ccccc2)C[C@H]2O[C@]1(C)n1c3ccccc3c3c4c(c5c6ccccc6n2c5c31)C(=O)NC4=O` (stereo partly specified), the Potency in assay [1] was 7.43 µM (active). Further, in assay [2], the Potency result was “inactive”.
Taken in the same sequence, the figures for `COc1cc([C@H]2Oc3cc([C@H]4Oc5cc(O)cc(O)c5C(=O)[C@H]4O)ccc3O[C@H]2CO)ccc1O` were “inactive” and “inactive”.
Taken in the same sequence, the figures for `CNC(=O)[C@H](CC1=CN=C2C=CCC=C12)NC(=O)[C@@H](CC(=O)NO)CC(C)C` were “inactive” and “inactive”.
Taken in the same sequence, the figures for `OC[C@H]1O[C@@H](OCCc2ccc(O)cc2)[C@H](O)[C@@H](O)[C@H]1O` were “inactive” and “inactive”.
Regarding `COc1ccc2c(c1)c(C1=C(c3c[nH]c4ccccc34)C(=O)NC1=O)cn2CCCN(C)C`, the Potency entry in assay [1] and in assay [2] was “inactive” each time.
As to `C[C@@H](N)c1ccc(C(=O)Nc2ccnc3[nH]ccc23)cc1`, the Potency entry in assay [1] and in assay [2] was “inactive” throughout.
With `C#C[C@]1(O)CC[C@H]2[C@H]3CCc4cc(OC)ccc4[C@H]3CC[C@@]21C`, the Potency result in assay [1] and in assay [2] was “inactive” throughout.
As to `NC(N)=Nc1nc(CSCCC(N)=NS(N)(=O)=O)cs1`, the Potency entry in assay [1] and in assay [2] was “inactive” in each case.
As for `CC(C)c1c(C(=O)Nc2ccccc2)c(-c2ccccc2)c(-c2ccc(F)cc2)n1CC[C@H](O)C[C@@H](O)CC(=O)O`, the Potency entry in assay [1] and in assay [2] was “inactive” in each case.
As to `CNC1CCC(N(Cc2cccc(-c3ccncc3)c2)C(=O)c2sc3ccccc3c2Cl)CC1` (stereo unspecified), the Potency in assay [1] is 11.8 µM (active) and 20.6 µM (active); in assay [2], 9.35 µM (active).
Take `COc1ccc(CCC(=O)Nc2nc3ccc(Cl)cc3s2)cc1OC`: the Potency entry in assay [1] and in assay [2] was “inactive” in each case.
`Cc1c(C(=O)Nc2ccc(N3C[C@@H](C)O[C@@H](C)C3)nc2)cccc1-c1ccc(OC(F)(F)F)cc1`: the Potency entry in assay [1] and in assay [2] was “inactive” in each case.
In the case of `COC(=O)N1CCN(Cc2cccc(NC(=O)Nc3ccc(C)nc3)c2F)CC1`, the Potency result in assay [1] and in assay [2] was “inactive” in each case.
In the case of `CCCCC(C)(C)[C@H](O)C=C[C@H]1[C@H](O)CC(=O)[C@H]1CC=CCCCC(=O)O`, the Potency entry in assay [1] and in assay [2] was “inactive” throughout.
Regarding `CCCCCOC(=O)Nc1nc(=O)n([C@@H]2O[C@H](C)[C@@H](O)C2O)cc1F` (stereo partly specified), the Potency result in assay [1] and in assay [2] was “inactive” throughout.
On to `CN(C)CC[C@H](CSc1ccccc1)Nc1ccc(S(=O)(=O)NC(=O)c2ccc(N3CCN(Cc4ccccc4-c4ccc(Cl)cc4)CC3)cc2)cc1[N+](=O)[O-]`, for which the Potency entry in assay [1] and in assay [2] was “inactive” in each case.
For `C[C@]12C=CC(=O)C=C1CC[C@@H]1[C@@H]2[C@@H](O)C[C@@]2(C)[C@@H]1CC[C@]2(O)C(=O)CO`, the Potency result in assay [1] and in assay [2] was “inactive” in each case.
In the case of `CNC(=O)c1ccc2c(C(=Nc3cccc(CN(C)C)c3)c3ccccc3)c(O)[nH]c2c1`, the Potency result in assay [1] and in assay [2] was “inactive” each time.
On to `CS(=O)(=O)c1ccc(C2=C(c3ccccc3)C(=O)OC2)cc1`, for which the Potency entry in assay [1] and in assay [2] was “inactive” throughout.
Consider `CC[C@H]1OC(=O)[C@H](C)[C@@H](O[C@H]2C[C@@](C)(OC)[C@@H](O)[C@H](C)O2)[C@H](C)[C@@H](O[C@@H]2O[C@H](C)C[C@H](N(C)C)[C@H]2O)[C@](C)(O)C[C@H](C)C(=NOCOCCOC)[C@H](C)[C@@H](O)[C@]1(C)O`, for which the Potency entry in assay [1] and in assay [2] was “inactive” each time.
